This passage reports Potency and cell number change results from PubChem BioAssay AID2685 (National Center for Advancing Translational Sciences (NCATS), 2010).

The whole screen tested about 320,000 compounds, of which about 2,100 (0.66%) were called active. Another 53% or so got no clear call; they are omitted. Calls follow the shape of the dose curve; as a rule, active = well fitted inhibition curve with a large enough effect in the signal ratio, with a control signal flat (not every such curve was filed as active); inconclusive = small, poorly fitted or top-dose-only effect, or effect the other way, or a change in a side signal; inactive = flat fitted curve, though single readings scatter; the % refers to the signal ratio. This excerpt belongs to a sample that is enriched for actives.
Potency is read from the fitted curve at half-maximal effect.

This assay is described as follows: qHTS Assay for Lipid Storage Modulators in Drosophila S3 Cells.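 As to cell number change: cells counted by Cell Tracker Red CMTPX staining in the red channel.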 The conditions noted are these: BODIPY lipid droplet fluorescence, 18-24 h, cells fed with added oleic acid; cell number change: measured here: cell count max response; series mostly up to 46.1 µM. In a few lines: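 Drosophila S3 cells got compounds at several concentrations plus oleic acid (400 uM solution). Laser-scanning cytometry with 488 nm excitation read lipid droplets at 500-530 nm and cells at 575-640 nm. Percent activity was relative to 20 uM Triacsin C.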
Background: Quantitative high-throughput screening tests each substance at several concentrations.
In the case of `COc1ccc(NS(=O)(=O)c2ccc3oc(=O)ccc3c2)cc1`, the Potency result is “inactive” and the cell number change was -11.6%. Consider `COc1ccc(Cl)cc1NC(=O)CN(C)CC(=O)N1CC(=O)Nc2ccccc21`, for which the Potency was 1.3 µM (active) and the cell number change is -5.42%. As to `CC(Oc1ccc(-c2ccccc2)cc1)C(=O)N1CCOCC1` (stereo unspecified), the Potency is 2.91 µM (active) and the cell number change was 17.9%.

As for `CC(=O)Nc1ccc(S(=O)(=O)N(C)CC(=O)OCC(=O)N2CCc3ccccc32)cc1`, the Potency was 20.6 µM (active) and the cell number change is -7.07%. The matching figures for `CCOc1ccccc1N(CC(=O)Nc1ccccc1C(=O)N1CCCC1)S(C)(=O)=O`: “inactive” and -13.5%. Regarding `CCN(CC)c1ccc(NC(=S)NC(=O)C2CCC2)cc1`, the Potency was 4.11 µM (active) and the cell number change came to -16.8%. Consider `CC(C)OCCCNc1nc(-c2ccccc2)nc2ccccc12`, for which the Potency entry was “inactive” and the cell number change is -18%. The matching figures for `C=C1CCC[C@]2(C)C[C@H]3OC(=O)C(CN4CC(C)OC(C)C4)[C@H]3C[C@@H]12` (stereo partly specified): “inactive” and 8.39%.

With `CN(CC(=O)Nc1ccc(F)cc1)C(=O)c1ccc(N2C(=O)CCC2=O)cc1`, the Potency entry was “inactive” and the cell number change was 5.41%. On the same counts, the results for `COc1ccc(/C=C2\SC(=S)N(CCCC(=O)N3CCCCC3CCO)C2=O)cc1` (stereo unspecified) are “inactive” and -3.77%. Regarding `COc1cccc(C(=O)Nc2cccc(OC(C)=O)c2)c1`, the Potency result is “inactive” and the cell number change amounted to -9.37%.

In the case of `CC1(C)CC(=O)C=C(Nc2ccc(F)cc2)C1`, the Potency entry is “inactive”. Turning to `O=C(O)CCCCN1C(=O)/C(=C\c2ccc(OCc3ccccc3)c(OCc3ccccc3)c2)SC1=S`, the Potency entry is “inactive” and the cell number change turned out to be -10.9%. Consider `COc1ccccc1NC(=O)C1CCCN(S(=O)(=O)c2ccc(-n3cnnn3)cc2)C1` (stereo unspecified), for which the Potency result is “inactive” and the cell number change was -7.69%. On the same counts, the results for `Cc1ccccc1CSc1nnc(NC(=O)Cc2cccs2)s1` are “inactive” and 0.934%. The matching figures for `COc1ccccc1NC(=O)CN1CCOCC1`: “inactive” and 25.4%. `C/C(=N\NC(=O)Cc1c(Cl)cccc1Cl)c1cccnc1`: the Potency entry is “inactive”.

Regarding `O=S(=O)(Nc1ccc(-n2cnnn2)cc1)c1ccc(Cl)cc1`, the Potency result was “inactive” and the cell number change is -6.89%. Take `CCOC(=O)CC1(c2ccccc2)CCOC(C)(C)C1` (stereo unspecified): the Potency entry was “inactive” and the cell number change came to 5.31%. As to `COc1ccc(NC(=O)COC(=O)C2CCC2)cc1Cl`, the Potency entry was “inactive” and the cell number change came out at 12.2%. As for `O=C(O)c1ccc(N2N=C(c3ccccc3)CC2c2ccccc2)cc1` (stereo unspecified), the Potency entry was “inactive” and the cell number change came to -6.08%. On the same counts, the results for `CCN1C(=O)[C@@H]2[C@@H](c3ccc(-c4ccccc4)cc3)N3CCCC[C@@]3(C(=O)OC)[C@@H]2C1=O` are “inactive” and 15.8%. On the same counts, the results for `O=C(O)CSc1ncnc2nc[nH]c12` are 20.6 µM (active) and 2.03%. The matching figures for `O=C(CSc1n[nH]c(-c2cc(Cl)ccc2Cl)n1)NCCN1C(=O)CSC1=O`: 18.4 µM (active) and -24.6%. Take `Clc1ccc(-c2nnc(CNC3CC3)o2)cc1`: the Potency result was “inactive” and the cell number change was determined as 6.34%. For `CCN(CCCNC(=O)C1CCN(S(=O)(=O)c2cnc[nH]2)CC1)c1ccccc1`, the Potency entry is “inactive”.

In the case of `COc1ccc(N(C(C)C(=O)NC2CCCCCC2)S(C)(=O)=O)cc1` (stereo unspecified), the Potency was 5.17 µM (active) and the cell number change was 22.1%. As for `Cc1cc(C)cc(C(=O)Oc2cc(C)[nH]c(=O)c2[N+](=O)[O-])c1`, the Potency entry is “inactive” and the cell number change was -7.31%. Regarding `O=C(Nc1cccc2ccccc12)c1onc2c1CCCC2`, the Potency result was “inactive”. As to `O=C(CCN1C(=O)/C(=C\c2ccc(F)cc2)SC1=S)Nc1ccccc1`, the Potency result is “inactive”. As for `COc1ccc(OC)c(NC(=O)NCCCCc2ccccc2)c1`, the Potency is 2.91 µM (active) and the cell number change is -13.4%. Take `CCOc1ccc(N(CC(=O)NC2CC3CCC2C3)S(=O)(=O)c2ccccc2)cc1` (stereo unspecified): the Potency entry is “inactive” and the cell number change is 16.1%. The matching figures for `O=C(COC(=O)c1cccs1)Nc1ccccc1Cl`: 16.4 µM (active) and 2.94%. Turning to `Cc1nn(CCCC(=O)NCc2ccc(Cl)cc2)c(C)c1[N+](=O)[O-]`, the Potency result was “inactive”.

Take `C[C@@H]1CCC(=O)N(C[C@@H](C)CSc2ccccc2)CC1`: the Potency result is “inactive” and the cell number change was 11.7%. The matching figures for `O=C(CNC(=O)c1ccco1)N=Nc1c(O)[nH]c2ccc(Br)cc12`: “inactive” and -9.17%. Take `COc1ccc(S(=O)(=O)Nc2cccc(-n3cnnn3)c2)cc1`: the Potency entry is “inactive” and the cell number change was -4.25%. On the same counts, the results for `C=CCOc1ccc2ccccc2c1CNn1cn[nH]c1=S` are “inactive” and 10.6%. As for `Cc1cccc(C)c1NC(=O)Cn1c(=O)n(CCCC(=O)NC2CCN(Cc3ccccc3)CC2)c(=O)c2ccccc21`, the Potency is 4.11 µM (active) and the cell number change was -10.3%. `O=C1CCCN1c1ccc(S(=O)(=O)N2CCCCC2)cc1[N+](=O)[O-]`: the Potency entry is “inactive” and the cell number change was 14.2%. Regarding `COc1ccc(-c2csc(Nc3ccccc3)[n+]2CC(O)c2ccc([N+](=O)[O-])cc2)cc1` (stereo unspecified), the Potency entry was “inactive” and the cell number change was -3.41%. Consider `COc1ccc(OC)c(CNC(=O)C2CCC(=O)N(CCCN3CCCC3=O)C2)c1` (stereo unspecified), for which the Potency entry is “inactive” and the cell number change was 15.9%.

Regarding `Cc1c(C(=O)NCC2COc3ccccc3O2)oc2ccc(S(=O)(=O)N3CC(C)CC(C)C3)cc12` (stereo unspecified), the Potency entry is “inactive” and the cell number change was 0.959%.

Take `CCC(O)CNc1nc(-n2nc(C)cc2C)nc2sc3c(c12)CCCC3` (stereo unspecified): the Potency entry is “inactive” and the cell number change stood at 1.08%.

For the molecule `CCOC(=O)N/N=C/c1ccc(OC)c(O)c1`, the Potency result was “inactive” and the cell number change was determined as 4.89%. On the same counts, the results for `CC(C)CC(=O)Nc1ccc(N2CCOCC2)cc1` are “inactive” and -6.68%. Turning to `NC(=O)C(Cc1ccccc1)N1C(=O)c2ccccc2C1=O` (stereo unspecified), the Potency entry is “inactive” and the cell number change was -7.43%.

Take `CC(C)C(c1nnnn1C1CCCC1)N1CCCCC1` (stereo unspecified): the Potency entry is “inactive” and the cell number change was -26.8%. Take `COc1cccc(C(=O)NCCS(=O)(=O)NCCc2ccc(OC)c(OC)c2)c1`: the Potency result was “inactive”.
